Structures are written as SMILES. About 4,900 (5%) of roughly 98,000 compounds were called active. Rule as the data show it: active = inhibition above about 30%; inactive = the rest. The list comes from a sample in which actives are over-represented; it also holds similar structures and randomly drawn compounds.

For orientation: inhibition means the relative decrease from the control value, in per cent.

The test in a line: yeast control strain growth suppression – counter-screen for post-Golgi transport modulator project, primary screen (AID 738). To be noted: efflux-deficient yeast background strain, growth absorbance A615, 16 h; at 10 µM; active compounds read high. (In general: The purpose of a counterscreen is to sort out artefacts and off-target activity.)
On to `O=C(NC1CCCCC1)N1CCc2[nH]c3ccccc3c2C1`, for which the inhibition was -9.69% (inactive).

Consider `CCOC(=O)/C(=C\c1ccc([N+](=O)[O-])cc1)C(=O)c1cc(C(C)=O)c(Nc2ccccc2)s1`, for which the inhibition is 92% (active).

Consider `CCC(C)NC(=O)CCCc1ccccc1` (stereo not drawn), for which the inhibition is 28.4% (inactive).

Consider `COc1ccccc1NC(=O)COc1ccc(C(=O)OCC(=O)N(C(C)C)C(C)C)cc1OC`, for which the inhibition is 13.2% (inactive).

In the case of `COc1ccc(-c2nc(CCNC(=O)c3ccc(Br)o3)cs2)cc1`, the inhibition was 36.5% (active).

Consider `Cn1c(=O)c2c(ncn2CC(COCc2ccccc2Cl)OCc2ccccc2Cl)n(C)c1=O` (stereo not drawn), for which the inhibition is 8.65% (inactive).

With `Cc1cccc(NC(=S)Nc2ccc(Br)cc2)c1`, the inhibition was 0.28% (inactive).

`N#C/C(=C(/O)COc1cccc2ccccc12)c1nc2ccccc2[nH]1`: the inhibition was -2.22% (inactive).

For `O=C(Nc1ccc(Oc2ccccc2)cc1)c1ccco1`, the inhibition is -0.32% (inactive).

For `O=S(=O)(c1cccc2nonc12)N1CCN(c2cccc(Cl)c2)CC1`, the inhibition is -0.91% (inactive).

For the compound `COC(=O)Cc1cc(=O)n(-c2nc3ccccc3s2)[nH]1`, the inhibition is 11.8% (inactive).

Turning to `CC(C)C(c1nnnn1C1CCCC1)N1CCN(c2ccccc2F)CC1` (stereo not drawn), the inhibition was 42.7% (active).

On to `CCC(=O)c1ccc(OCC(O)CN2CC(C)OC(C)C2)cc1` (stereo not drawn), for which the inhibition was 30.9% (active).

`Cc1ccc(-n2nc(N)c3c(=O)oc(N(C)C)nc32)cc1`: the inhibition is 33.1% (active).

Turning to `Nc1ccccc1SCc1cc([N+](=O)[O-])cc2c1OCOC2`, the inhibition is 13.6% (inactive).

For the compound `CC(C)NS(=O)(=O)c1ccc(OCC(=O)Nc2ccc3c(c2)OCCO3)cc1`, the inhibition is 3.4% (inactive).

For `Cc1ccc(CNC(=O)CCNC(=O)Cn2ccc3ccccc3c2=O)cc1`, the inhibition was 7.83% (inactive).

As for `O=C(c1cc(-c2ccc(O)cc2)on1)N1CCCc2ccccc21`, the inhibition is 23.4% (inactive).

In the case of `O=c1cc(Cn2nnc(-c3ccc(Cl)cc3)n2)nc2sccn12`, the inhibition was 11.5% (inactive).

For `Cc1cc(C)cc(OCc2nnc(SCC(=O)Nc3ccccc3)o2)c1`, the inhibition is -1.36% (inactive).

As for `O=C(CSc1nc(-c2ccco2)cc(C(F)(F)F)n1)N1CCc2ccccc2C1`, the inhibition was 30.3% (active).

On to `O=C(Cn1cc2c(n1)CCCCC2)NCCN1CCOCC1`, for which the inhibition is -2.81% (inactive).

As for `Cc1ccc(N2C(=O)CC(Sc3ncn[nH]3)C2=O)cc1` (stereo not drawn), the inhibition was -0.63% (inactive).

For the compound `CC(C)c1ccc(-c2noc(C3CCCN(S(C)(=O)=O)C3)n2)cc1` (stereo not drawn), the inhibition was -5.28% (inactive).

With `COCCn1c(-c2ccc(OC)c(OC)c2)nc2ccccc21`, the inhibition is -0.3% (inactive).

In the case of `COc1ccc(-c2noc(CSc3ccc(C)cc3)n2)cc1`, the inhibition is 4.57% (inactive).

As to `O=C(COc1ccc(Br)cc1F)NC1CCN(Cc2ccccc2)CC1`, the inhibition is 37.7% (active).

Consider `COc1cccc(-c2cc3nc4c(c(N5CCC6(CC5)OCCO6)n3n2)CCCC4)c1`, for which the inhibition was 77.5% (active).

For `Cc1ccc(SCc2cc(=O)[nH]c(N3CCCCC3)n2)cc1`, the inhibition is 7.96% (inactive).

Regarding `CC(CNC(=O)c1ccc(Br)o1)NC(=O)c1ccc(Br)o1` (stereo not drawn), the inhibition was 18.5% (inactive).

Regarding `O=C(c1ccc(Cl)cc1)c1ccc(OCC(O)CN2CCCCC2)cc1` (stereo not drawn), the inhibition is 7.05% (inactive).

Consider `O=C(Nc1sc2c(c1-c1nc3ccccc3[nH]1)CCCC2)C1CC1`, for which the inhibition was 3.43% (inactive).

As for `CCOC(=O)c1cnc(SC)nc1Sc1ccc(Cl)cc1Cl`, the inhibition was 3.77% (inactive).

`C=CCNc1nc(N)c(C(=C(C#N)C#N)c2ccccc2)s1`: the inhibition is 5.44% (inactive).

For `N#Cc1nc(COc2ccc(-c3ccccc3)cc2)oc1NCc1cccnc1`, the inhibition was 94.2% (active).

For the compound `Cc1cccc(NC(=O)c2ccc3ccccc3n2)n1`, the inhibition was 12.6% (inactive).

For the compound `COCCOC(=O)C1=C(C)NC(=O)NC1c1ccc(Cl)cc1` (stereo not drawn), the inhibition is 2.51% (inactive).

As for `CCCn1nc2cc(C(=O)NCc3ccccc3)ccc2c1OCC`, the inhibition is -6.87% (inactive).

As for `O=C(NCCCN1CCCCCC1)C1CC(=O)N(C2CCCC2)C1` (stereo not drawn), the inhibition is 39.6% (active).

For `COc1cccc(/C=N/NC(=O)c2cccc([N+](=O)[O-])c2)c1OS(=O)(=O)c1ccc(C)cc1`, the inhibition is 6.93% (inactive).

As to `CC1CCN(CC(=O)c2c[nH]c3ccccc23)CC1`, the inhibition is 6.25% (inactive).

In the case of `Cc1nnc(SCC(=O)N2CCN(c3ccccc3)CC2)n1-c1ccccc1`, the inhibition is 2.49% (inactive).

For `CCOC(=O)CN1C(=O)C(=O)c2cc(C)ccc21`, the inhibition was 5.42% (inactive).

Regarding `O=C1C=C(c2ccc(Cl)cc2)C(=O)N1Nc1ccccc1`, the inhibition was 99.5% (active).

Regarding `CN1CCN(c2nc3c(c(=O)[nH]c(=O)n3C)n2Cc2cccc3ccccc23)CC1`, the inhibition was 9.64% (inactive).

In the case of `CC(=O)NNc1cc(=O)c2c(=O)n(C)c(=O)n(C)c2[nH]1`, the inhibition was 0.97% (inactive).

On to `Cn1c(=O)n(C)c2cc(/C=N/NC(=O)c3cccc(Br)c3)ccc21`, for which the inhibition was -10.6% (inactive).

For the compound `CCOc1c2ccc(C(=O)NC3CCCc4ccccc43)cc2nn1CC` (stereo not drawn), the inhibition was -2.36% (inactive).

As for `Cc1nn(C)cc1C(=O)NNC(=S)Nc1ccc(Cl)cc1`, the inhibition is 2.4% (inactive).

`CC(=O)N1CCN(C(=O)Nc2cccc(C(F)(F)F)c2)CC1`: the inhibition is -1.91% (inactive).

On to `CC(Oc1ccc(Cl)cc1Cl)C(=O)/C=C/N(C)C` (stereo not drawn), for which the inhibition was 27.4% (inactive).

As for `CCOc1ccc(NC(=O)N(CCC(C)C)C(C)c2ccco2)cc1` (stereo not drawn), the inhibition was 14.1% (inactive).

Consider `COc1ccc(Oc2c(Cl)cnn(-c3ccccc3)c2=O)cc1`, for which the inhibition is -3.86% (inactive).

`COc1ccc(C2CC(=O)Nc3sc(=N)c4c(N)c(C#N)c(N)nc4c32)cc1OC` (stereo not drawn): the inhibition was 24.2% (inactive).

Turning to `COc1cccc(-c2nc(S(=O)(=O)c3ccccc3)c(N3CCOCC3)o2)c1`, the inhibition was 15.6% (inactive).

With `COc1cc(Cl)c(C)cc1NC(=O)CSc1nnc(-c2cccnc2)n1Cc1ccco1`, the inhibition was 3.14% (inactive).

With `O=C(O)/C=C/C(=O)Nc1ccc(F)cc1F`, the inhibition was 11.5% (inactive).

Consider `Clc1ccc(C2CC(c3cccs3)n3ncnc3N2)cc1Cl` (stereo not drawn), for which the inhibition was 43% (active).

Consider `N/C(Cc1ccc([N+](=O)[O-])cc1)=N\OC(=O)COc1ccc2ccccc2c1`, for which the inhibition was 18.8% (inactive).

For the compound `COC(=O)Nc1c(C)n(C)n(-c2ccccc2)c1=O`, the inhibition is 6.08% (inactive).

With `COc1ccc(NC(C)=O)cc1NC(=O)CN1CCN(c2ccccn2)CC1`, the inhibition was 18.6% (inactive).

On to `O=c1cc(CSc2ccccn2)nc(N2CCN(c3ccccc3)CC2)[nH]1`, for which the inhibition was 8.73% (inactive).

As for `Cn1nc([N+](=O)[O-])nc1Sc1ccc(C(C)(C)C)cc1`, the inhibition was 11.6% (inactive).

Regarding `CCOC(=O)/C(C#N)=C/c1ccc(OCC(=O)Nc2ccccc2)c(OC)c1`, the inhibition is 2.95% (inactive).

As to `Nc1c(-c2cccc(Cl)c2)cnn1-c1cccc([N+](=O)[O-])c1`, the inhibition was 4.05% (inactive).

Turning to `CCC(=O)NC(NCC1CCCO1)C(Cl)(Cl)Cl` (stereo not drawn), the inhibition was -2.21% (inactive).

On to `Cc1noc(C)c1S(=O)(=O)N(CC(=O)Nc1ccc2c(c1)OCCO2)c1ccc(C(C)C)cc1`, for which the inhibition is 36.1% (active).

Take `COCCNC(=O)COc1ccc(C)c(C)c1`: the inhibition is -10.9% (inactive).

In the case of `O=C(COc1ncnc2c(Cl)cc(Cl)cc12)N1CCN(S(=O)(=O)c2ccccc2)CC1`, the inhibition was 0.78% (inactive).

Consider `COc1cccc(CNc2nc3nc4c(c(=O)n3[nH]2)CCC4)c1`, for which the inhibition was 3.19% (inactive).

On to `Cc1nn(CC(=O)Nc2nc3ccccc3s2)c(C)c1[N+](=O)[O-]`, for which the inhibition was -2.54% (inactive).

As for `Cc1cc(C(F)F)n2nc(C(=O)Nc3ccc(S(=O)(=O)NC45CC6CC(CC(C6)C4)C5)cc3)nc2n1`, the inhibition was 2.49% (inactive).

Take `C/C(=N/NC(=O)c1ccc(NC(=O)c2ccc(F)cc2)cc1)c1ccccc1`: the inhibition is 4.86% (inactive).

As for `NC(=O)C1CCN(C(=O)c2ccc(C(F)(F)F)cc2)CC1`, the inhibition is 36.9% (active).

For `COc1ccccc1N1CCN(C(=O)c2cc(-c3ccc(Cl)c(Cl)c3)on2)CC1`, the inhibition was 2.68% (inactive).

Turning to `O=C(Nc1ccn(Cc2ccccc2F)n1)c1ccc(COc2ccc(Cl)cc2Cl)o1`, the inhibition was 27.6% (inactive).

On to `COc1ccc(Cl)cc1NC(=O)CN(C)C(=O)CNC(=O)C12CC3CC(CC(C3)C1)C2`, for which the inhibition was 11.5% (inactive).

For the compound `CC(=O)Nc1ccc(N2C(=O)C3C4CC(=O)C(c5ccccc54)C3C2=O)cc1` (stereo not drawn), the inhibition was -8.39% (inactive).

Regarding `Cc1ccccc1NC(=O)c1ccccc1NS(=O)(=O)c1cccc2cccnc12`, the inhibition was 8.21% (inactive).

For `c1ccc(C2CCC(N3CCC(N4CCCCC4)CC3)CC2)cc1` (stereo not drawn), the inhibition is 1.52% (inactive).

Take `CCN(Cc1cc2cc(C)ccc2[nH]c1=O)S(=O)(=O)c1ccccc1`: the inhibition was 32.2% (active).

Consider `O=C(CNC(=O)c1ccc(Cl)cc1Cl)NCC(=O)Nc1ccccc1N1CCOCC1`, for which the inhibition was 1.21% (inactive).

With `O=C(CCn1c(=S)[nH]c2ccccc2c1=O)NCCCN1CCCC1=O`, the inhibition was 18.7% (inactive).

With `O=C(NC12CC3CC(CC(C3)C1)C2)N1CCCC(CO)C1` (stereo not drawn), the inhibition was 7.31% (inactive).

As to `CCN(CC)S(=O)(=O)c1ccc2nc(COC(=O)c3n[nH]c4ccccc34)[nH]c2c1`, the inhibition is 7.74% (inactive).

As for `Cc1nnc(SCC(=O)N2CCc3ccccc3C2)s1`, the inhibition was 1.25% (inactive).

As to `Cc1ccc(C(=O)NNC(=O)OC(C)(C)C)c(Cl)c1`, the inhibition is -3.45% (inactive).

As to `Cc1ccc(NC(=S)NC(=O)c2ccc(-c3ccccc3)cc2)c(C)c1`, the inhibition was 0.3% (inactive).

For the compound `CN(C)S(=O)(=O)c1ccc(N2CCCC2)c(C(=O)NCc2ccccc2)c1`, the inhibition is 4.17% (inactive).

Take `CCOC(=O)N1CCC(NC(=O)Cn2cc3c(n2)CCCCC3)CC1`: the inhibition was 31.9% (active).

On to `O=C(/C=C/c1cc2c(cc1Br)OCO2)NCc1ccc(Cl)cc1`, for which the inhibition was 9.36% (inactive).

Consider `Cc1cc(C=O)c(C)n1-c1ccc(NC2CCCCC2)c([N+](=O)[O-])c1`, for which the inhibition is 39% (active).

`Cc1nc(SCC(=O)Nc2cc(C)on2)c2c(C)c(C)sc2n1`: the inhibition was -1.7% (inactive).

For the origin of these results see PubChem BioAssay AID738 (SRMLSC, 2007).
